“And” between values parts separate entries of the source, which are not always exact repeats. Equal values may be shown once. Values without a mark were called inactive. Records with an inconclusive call do not appear. Where a call stands in place of a potency, no number is given. The source made the active and inactive calls. Unless noted, the call rests on the fitted dose curve; in most records, active means well fitted curve in the direction sought with a large enough effect; inconclusive means small, poorly fitted or top-dose-only effect, or another doubt; inactive means no such curve, though single readings can be large; an effect the other way counts as inactive or inconclusive.
Key:
[1] = Cell Viability - BJ (AID 421; calls by dose curve;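 further: potency means the concentration at half of the fitted maximal effect; cells exposed to compound for 40 hours at 37 °C before readout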); conditions: BJ fibroblast viability, qHTS
Method in brief: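 Quantitative HTS: ATP depletion in BJ cells after 40 hr compound exposure in complete culture medium, detected with CellTiter-Glo; AC50 from standard Hill fits.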

[2] = Cell Viability - Hek293 (AID 427;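 active means compounds whose dose-response curve shows a full or clear partial loss of cell viability, called from curve shape rather than a numeric limit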;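 further: potency means the concentration at half of the fitted maximal effect; cells exposed to compound for 40 hours at 37 °C before reading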); conditions: qHTS
Method in brief: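 AC50 values derive from Hill-modelled concentration-response of ATP-based luminescence, normalized between DMSO-only and 100 uM tamoxifen controls. Cells were exposed in complete culture medium for 40 hr at 37 °C before detection.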

[3] = Cell Viability - HepG2 (AID 433; calls by dose curve;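 further: potency means the concentration at half of the fitted maximal effect; potency for ATP loss meaning cytotoxicity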); conditions: qHTS
Method in brief: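 Read-out is luciferase-based quantitation of cellular ATP as a measure of viable HepG2 cells after 40 h treatment at 37 °C. Signal decrease is scaled between DMSO-only and 100 uM tamoxifen controls, with AC50 fitted by the Hill equation.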

[4] = Cell Viability - MRC5 (AID 434; calls by dose curve;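 further: potency means the concentration at half of the fitted maximal effect; potency reflects cytotoxicity seen as loss of intracellular ATP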); conditions: MRC5 lung fibroblast viability, qHTS
Method in brief: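 MRC5 normal human lung fibroblasts (1500/well) were treated with compounds for 40 hr at 37 °C in complete medium, and viable cells were measured as intracellular ATP by CellTiter-Glo luminescence. AC50 came from Hill fits, normalized to DMSO and 100 uM tamoxifen.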

[5] = Cell Viability - SK-N-SH (AID 435; calls by dose curve;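 further: potency means the concentration at half of the fitted maximal effect; compound exposure lasted 40 h at 37 °C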); conditions: SK-N-SH neuroblastoma cell viability qHTS
Method in brief: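 Luminescent ATP signal served as the viability read-out after 40 hours of compound treatment of human neuroblastoma SK-N-SH cells. Concentration-response data, scaled between DMSO and 100 uM tamoxifen, gave AC50 values by standard Hill modeling.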

[6] = biological target: Mitogen-activated protein kinase 10 (Mus musculus) (UniProt Q61831); assay: JNK3 AlphaScreen Assay (AID 530; active means well fitted curve in either direction with a large enough effect, not every such curve was filed as active;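 further: kinase came from lysate of stimulated human HepG2 cells; signal reports phosphorylation of biotinylated GST-cJun 1-79 at Ser73 with 10 µM ATP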)
Method in brief: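 Inhibitors reduce antibody binding to phosphorylated biotin-cJun, lowering AlphaScreen luminescence. Lysates from HepG2 cells pre-activated by IL-1beta plus TNF-alpha supplied JNK3; compounds were titrated.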

[7] = Cell Viability - N2a (AID 540); conditions: N2a mouse neuroblastoma cell viability; at 92.2 µM (top of the series); further: nearly all actives have a fitted effect of over 45% in size
Method in brief: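 Mouse neuroblastoma N2a cells, 1500/well, exposed to compounds 40 h at 37 °C in complete medium. Viability measured as cellular ATP by CellTiter-Glo luminescence; AC50 from Hill fits of concentration-response.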

[8] = Cell Viability - NIH 3T3 (AID 541); conditions: NIH 3T3 cell viability, qHTS; activity change, negative = cytotoxicity: at 92.2 µM (top of the series); further: nearly all actives have a fitted effect of over 25% in size
Method in brief: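 Mouse NIH 3T3 fibroblasts, 1000 cells/well, rested 5 hr at 37 °C, then exposed to compound for 40 hr at 37 °C in complete medium. Viability read as intracellular ATP by CellTiter-Glo luminescence; AC50 from Hill-equation fits of concentration-response data.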

[9] = Cell Viability - HUV-EC-C (AID 542); further: nearly all actives have a fitted effect of over 35% in size
Method in brief: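 HUV-EC-C human vascular endothelial cells, 1000/well, exposed to compound for 40 hr at 37 °C in complete medium. Intracellular ATP was read by CellTiter-Glo luminescence. AC50 came from Hill-equation fits of concentration-response data.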

[10] = Cell Viability - SH-SY5Y (AID 544); conditions: SH-SY5Y neuroblastoma cell viability; viability change, negative = cytotoxic: at 92.2 µM (top of the series); further: potency means the concentration at half of the fitted maximal effect; nearly all actives have a fitted effect of over 55% in size
Method in brief: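 SH-SY5Y human neuroblastoma cells (1500/well) incubated 5 h, then compound-treated 40 h at 37 °C in complete medium. Viability read as intracellular ATP by CellTiter-Glo luminescence after 20 min; AC50 from Hill-equation fits of qHTS concentration-response.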

[11] = Cell Viability - Renal Proximal Tubule (AID 545); conditions: renal proximal tubule cells viability; at 91.7 µM (top of the series), primary cells of rat origin unless noted; further: nearly all actives have a fitted effect of over 40% in size
Method in brief: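 Luminescent ATP signal (CellTiter-Glo) served as the viability read-out after 40 hr compound exposure of freshly isolated rat proximal tubule cells at 37 °C. Concentration-dependent ATP loss was fitted with the Hill equation to give AC50.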

[12] = Cellular Toxicity (caspase-3) HepG2 (AID 654);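 further: cells exposed to compound for 16 hours before reading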
Method in brief: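 HepG2 cells (1500/well) were treated 16 h at 37 °C in complete medium, then caspase 3/7 activity was read by Caspase-Glo luminescence. Data were normalized to DMSO and 100 uM tamoxifen; AC50 came from Hill-equation fits of qHTS concentration-response.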

[13] = Cellular Toxicity (caspase-3) Jurkat (AID 655); conditions: Jurkat caspase-3 activation, luminescence, DMSO = 0%, tamoxifen = 100%; at 92.2 µM (top of the series);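 further: cells exposed to compound for 16 h at 37 °C before reading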
Method in brief: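 5000 Jurkat cells/well; compound 16 hr, 37 °C; Caspase-Glo 3/7 added, 20 min RT; luminescence read. Norm: DMSO = 0%, tamoxifen 100 uM = 100%. AC50, Hill model.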

[14] = Cellular Toxicity (caspase-3) HUV-EC-C (AID 656)
Method in brief: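 qHTS; HUV-EC-C, 1000 cells/well; 5 hr settle, 16 hr cmpd, 37°C; Caspase-Glo 3/7, 20 min RT; luminescence. Norm: DMSO = 0%, tamoxifen 100 uM = 100%. Hill-fit AC50.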

[15] = Cellular Toxicity (caspase-3) SHSY5Y (AID 657)
Method in brief: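 qHTS, SH-SY5Y, 1500 cells/well, 5 h pre-incubation 37 °C; compound 16 h 37 °C; Caspase-Glo 3/7 1 h RT; luminescence. Norm.: DMSO = 0, 10 uM staurosporine = 100%. Hill fit → AC50.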

[16] = Cellular Toxicity (caspase-3) BJ (AID 658)
Method in brief: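 Luminescent aminoluciferin-substrate cleavage reports caspase 3/7 activity in normal human BJ fibroblasts after 16 hr compound exposure at 37 °C. Normalized to DMSO (basal) and 10 uM staurosporine (100%); AC50 from Hill fit of concentration-response.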

[17] = Cellular Toxicity (caspase-3) MRC-5 (AID 659)
Method in brief: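 Luminescence from caspase-cleaved aminoluciferin substrate (Caspase-Glo 3/7, 1 hr RT) reports caspase 3/7 activity in MRC-5 lung fibroblasts after 16 hr compound exposure. Normalized to DMSO basal and 10 uM staurosporine as 100%; AC50 from Hill fits.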

[18] = Cellular Toxicity (caspase-3) Mesangial (AID 660);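 further: cells exposed to compound for 16 h before the caspase read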
Method in brief: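 Human renal glomerular mesangial cells, 1000/well, 5 h at 37 C before 16 h compound treatment. Caspase-Glo 3/7 luminescence after 20 min; normalized to DMSO and 100 uM tamoxifen, AC50 from Hill fit.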

[19] = Cellular Toxicity (caspase-3) SK-N-SH (AID 661)
Method in brief: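 Human SK-N-SH neuroblastoma cells, 1500/well, were exposed to compounds for 16 hours at 37 °C. Caspase-Glo 3/7 luminescence was normalized to DMSO (basal) and 10 uM staurosporine (100%), and AC50 came from a Hill fit.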

[20] = Cellular Toxicity (caspase-3) H-4-II-E (AID 663);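 further: cells exposed to compound for 16 hr before readout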
Method in brief: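 Luminescence from caspase-cleaved aminoluciferin substrate, read 20 min after reagent addition, reports caspase 3/7 activation in rat H-4-II-E cells after 16 hr compound exposure. Normalized to DMSO (basal) and 100 uM tamoxifen (100%); AC50 from Hill fits.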

[21] = Cellular Toxicity (caspase-3) Hek293 (AID 664);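 further: cells exposed to compound for 16 h at 37 °C before readout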
Method in brief: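 HEK293 cells in complete medium treated 16 h at 37 °C, then Caspase-Glo 3/7 luminescence read after 20 min at room temperature. Normalized to DMSO and 100 uM tamoxifen; AC50 from Hill fit of concentration-response.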

[22] = Cellular Toxicity (caspase-3) NIH 3T3 (AID 666)
Method in brief: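 Mouse NIH 3T3 fibroblasts (1000/well) treated 16 h at 37 C; caspase-3/7 activity measured by Caspase-Glo 3/7 luminescence after 20 min. Normalized to DMSO and 100 uM tamoxifen; AC50 from Hill fits.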

[23] = Cellular Toxicity (caspase-3) Renal Proximal Tubule (AID 667); conditions: renal proximal tubule cells; at 91.7 µM (top of the series), primary cells freshly taken from rat, solvent-only wells 0%, staurosporine 100% unless noted;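 further: cells exposed to compound for 16 hours at 37 °C before detection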
Method in brief: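 AC50 derived by standard Hill fit of concentration-response data, normalized between DMSO basal and 10 uM staurosporine as 100% stimulation. Cells: primary rat kidney proximal tubule, 16 h treatment at 37 °C.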

[24] = biological target: Cytochrome P450 3A4 (Homo sapiens) (UniProt P08684); assay: qHTS Assay for Activators of Cytochrome P450 3A4 (AID 885); further: nearly all actives have a fitted effect of over 65% in size
Sequence of Cytochrome P450 3A4 (Homo sapiens) (P08684 whole entry, looked up): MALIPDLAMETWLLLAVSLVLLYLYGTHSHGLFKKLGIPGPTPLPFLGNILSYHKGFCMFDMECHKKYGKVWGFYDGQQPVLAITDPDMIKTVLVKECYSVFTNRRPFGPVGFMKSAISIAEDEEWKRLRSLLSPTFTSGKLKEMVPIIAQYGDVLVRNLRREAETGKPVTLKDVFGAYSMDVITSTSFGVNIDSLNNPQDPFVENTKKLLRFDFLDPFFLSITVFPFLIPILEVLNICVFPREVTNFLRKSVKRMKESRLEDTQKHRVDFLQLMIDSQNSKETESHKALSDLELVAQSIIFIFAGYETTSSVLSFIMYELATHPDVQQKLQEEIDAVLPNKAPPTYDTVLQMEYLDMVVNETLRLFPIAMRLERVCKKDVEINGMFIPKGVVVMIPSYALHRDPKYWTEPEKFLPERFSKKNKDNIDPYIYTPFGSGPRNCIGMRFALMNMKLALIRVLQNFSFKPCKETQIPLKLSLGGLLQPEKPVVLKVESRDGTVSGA
Method in brief: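 Quantitative HTS format: compounds preincubated with 20nM human CYP3A4 and Luciferin-PPXE substrate at KM, reaction started by NADPH regeneration, stopped after 60 min, luciferase luminescence read 20 min later.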

[25] = MultiTox-Fluor Cytotoxicity Assay - LYMP1-001 - Live Cells (AID 947)
[26] = Cell Viability - LYMP1-002 - Assay at 16 hr (AID 948)
Method in brief: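 Seed 2500 LYMP1-002 cells per well in complete medium and hold 5 hr at 37 C. Add compound across a concentration series and incubate 16 hr at 37 C. Add CellTiter-Glo, wait 30 min at room temperature, read luminescence.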

[27] = MultiTox-Fluor Cytotoxicity Assay - LYMP1-002 - Dead Cells (AID 960); further: nearly all actives have a fitted effect of over 60% in size
Method in brief: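 Human lymphoblastoid LYMP1-002 cells, 2500/well, treated 16 h at 37 C; dead-cell protease cleavage of bis-AAF-R110 read by fluorescence (485/520); normalized to DMSO and 15 uM tetraoctylammonium bromide; AC50 from Hill fit.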

[28] = MultiTox-Fluor Cytotoxicity Assay - LYMP1-003 - Dead Cells (AID 961); further: nearly all actives have a fitted effect of over 70% in size
Method in brief: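 Acute toxicity is scored as increased dead-cell protease activity in human lymphoblastoid LYMP1-003 cells after 16 h compound exposure in complete culture medium. Activity is normalized to DMSO basal and 15 uM tetraoctylammonium bromide as full response.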

[29] = MultiTox-Fluor Cytotoxicity Assay - LYMP1-003 - Live Cells (AID 962);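 further: cytotoxic hits lower the live-cell protease signal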
Method in brief: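 LYMP1-003 lymphoblastoid cells, 2500/well in complete medium, treated 16 h at 37 C; live-cell protease cleavage of GF-AFC read by fluorescence (Ex/Em 405/510) after 60 min reagent; AC50 from Hill fits of concentration-response.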

[30] = Cell Viability - LYMP1-003 - Assay at 24 hr (AID 963)
Method in brief: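 Human lymphoblastoid LYMP1-003 cells, 2500/well, treated 24 h at 37 C in complete medium. Viability read as intracellular ATP by CellTiter-Glo luminescence after 30 min at room temperature; AC50 from Hill-equation fits of qHTS concentration-response.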

## C[C@H]1CCCC(=O)CCC/C=C/c2cc(O)cc(O)c2C(=O)O1
[1]
  Potency: > 92 µM
[2]
  Potency: 31.1 µM (active) and 40.2 µM (active)
[3]
  Potency: > 92 µM
[4]
  Potency: > 92 µM
[5]
  Potency: 59.8 µM (active)
[6]
  outcome: inactive
[7]
  activity change, negative = cytotoxicity: -95.8% (active) and -87.8% (active)
[8]
  activity change, negative = cytotoxicity: -105% (active)
[9]
  Potency: inactive
[10]
  Potency: 12.6 µM (active) and 31.6 µM (active)
[11]
  activity change, negative = cytotoxicity: -28.2% [at 91.7 µM]
[12]
  outcome: inactive
[13]
  caspase-3 activation: 17.6% and 19.1%
[14]
  outcome: inactive
[15]
  outcome: inactive
[16]
  outcome: inactive
[17]
  outcome: inactive
[18]
  outcome: inactive
[19]
  outcome: inactive
[20]
  outcome: inactive
[21]
  outcome: inactive
[22]
  outcome: inactive
[23]
  caspase-3 activation: 5.71% [at 91.7 µM] and 9.28% [at 91.7 µM]
[24]
  Potency: inactive
[25]
  Potency: inactive
[26]
  Potency: inactive
[27]
  Potency: inactive
[28]
  Potency: inactive
[29]
  Potency: inactive
[30]
  Potency: inactive

From PubChem BioAssay (NCATS)
